Rows were chosen to be rich in hits. Some 21% of all compounds tested hit in one or more screens of this group.
TDP1 cell CPT: growth inhibition of DT40 Tdp1-/-;hTDP1 cells with camptothecin (screen for TDP1 inhibitors); chicken DT40 Tdp1-/-;hTDP1 cells + 20 nM CPT, ATP luminescence, 48 h; AID 686979; 420,000 compounds, 12% hits; Potency, µM (doses to about 46.2 µM), inactives show at the highest dose activity change, negative = growth inhibition, most hits filed as inhibitors; further: potency means the concentration at half of the fitted maximal effect; on the % scale 0 is the no-effect control and ±100 the full control effect; nearly all actives have a fitted effect of over 55% in size
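Chicken DT40 Tdp1-/- cells stably complemented with human TDP1 were seeded at 400 cells/well in medium containing 20 nM camptothecin, exposed to pin-transferred compounds, and grown at 37 °C for at least 48 hr. Viability was read as ATP luminescence.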
DT40 TDP1 no CPT: qHTS for Inhibitors of human tyrosyl-DNA phosphodiesterase 1 (TDP1): qHTS in cells in absence of CPT; DT40 Tdp1-/- hTDP1 cells, no CPT, ATP luminescence, 48 h; Potency, µM (doses to about 46.2 µM), inactives show at the highest dose activity change, negative = growth inhibition, usual class: inhibitors; 420,000 compounds, 15% hits; AID 686978, 2013; further: potency means the concentration at half of the fitted maximal effect; on the % scale 0 is the no-effect control and ±100 the full control effect; nearly all actives have a fitted effect of over 55% in size
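Growth of hTDP1-complemented DT40 Tdp1-knockout cells is measured by ATP luminescence after at least 48 hr compound exposure at 37 °C, with DMSO substituting for the 20 nM CPT used in the parallel screen.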
IL-1B inflam inh: inhibitors of inflammasome signaling (IL-1 beta secretion); activity change, % at 57.5 µM; 360,000 compounds, 4.7% hits; THP-1 LPS/ATP IL-1B secretion, AlphaLISA, 16 h; active compounds read low; in the data active means activity change below about -50%; inconclusive means mostly about -30% to -49%; further: on the % scale 0 is the no-effect control and ±100 the full control effect
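THP-1 cells pretreated 1 hr with compounds (up to 57.5 uM final), then stimulated with LPS (250 ng/mL final) plus ATP (1.25 mM final); secreted IL-1B measured by AlphaLISA after 16 hr, decreased signal indicating inhibition.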
D3 ag: activates the human D3 dopamine receptor; P35462; D3R DiscoveRx beta-arrestin cells, luminescence, 90 min; max activation, %; 410,000 compounds, 0.58% hits; AID 652048; in the data active means max activation above about 30%; further: 0% is about no effect
Target sequence (P35462 whole entry, looked up): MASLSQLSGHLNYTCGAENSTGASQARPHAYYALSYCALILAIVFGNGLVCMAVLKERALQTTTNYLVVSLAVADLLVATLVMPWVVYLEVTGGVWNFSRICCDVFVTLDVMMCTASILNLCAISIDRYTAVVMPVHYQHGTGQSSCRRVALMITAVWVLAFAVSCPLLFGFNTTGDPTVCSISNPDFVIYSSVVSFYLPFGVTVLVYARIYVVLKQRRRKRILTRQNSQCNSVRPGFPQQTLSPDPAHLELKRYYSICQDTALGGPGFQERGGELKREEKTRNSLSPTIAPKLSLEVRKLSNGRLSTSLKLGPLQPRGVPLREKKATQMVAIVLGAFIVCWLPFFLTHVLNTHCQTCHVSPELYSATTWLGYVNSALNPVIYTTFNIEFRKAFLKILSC
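Cells at 1500/well, incubated overnight, then treated with pinned compounds (dopamine as control) for 90 min at 37 degrees C. DiscoveRx reagent added for 30 - 60 minutes at room temperature; luminescence read.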
DRD3 antagonist: antagonists of human D3 dopamine receptor; max response, negative = inhibition, %; D3R cells, DiscoveRx beta-arrestin luminescence, antagonist mode; active compounds read low; AID 652054; 360,000 compounds, 2.5% hits; P35462; in the data active means max response below about -50%; inconclusive means no clear call, values can overlap the other calls; further: on the % scale 0 is the no-effect control and ±100 the full control effect
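Cells expressing the human receptor were seeded at 1500 cells/well, incubated overnight at 37 degrees C in 5% CO2, then exposed to library compounds with dopamine controls for 90 minutes at 37 degrees C before luminescent detection.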
ClpP mod: qHTS Assay for Activators of ClpP; ATP-dependent Clp protease proteolytic subunit (Bacillus subtilis (strain 168)), P80244; purified B. subtilis ClpP, FRET peptide cleavage, 20 min; Potency, µM (titrated, usually from 57.5 µM), inactives show at the highest dose activity change, negative = active; 340,000 compounds, 1.9% hits; active means well fitted falling curve with a large enough effect; inconclusive means small, poorly fitted or top-dose-only effect; inactive means no such curve, though single readings can be large or run the other way; further: potency means the concentration at half of the fitted maximal effect; the source files actives as falling curves though it sought activators and does not explain the sign; nearly all actives have a fitted effect of over 65% in size
Target sequence (P80244 whole entry, looked up): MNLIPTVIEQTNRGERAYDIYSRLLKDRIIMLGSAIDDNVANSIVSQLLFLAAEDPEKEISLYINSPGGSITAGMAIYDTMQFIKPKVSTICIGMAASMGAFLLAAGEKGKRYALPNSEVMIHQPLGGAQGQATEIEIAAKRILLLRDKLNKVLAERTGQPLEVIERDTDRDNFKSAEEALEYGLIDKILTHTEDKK
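ClpP 10 microg/mL final, pH 8 Tris/KCl buffer with BSA, glycerol, Tween-20; compound pinned in; FRET-FV substrate; RT 20 min; Ex320/Em430; ΔFRET vs ADEP 5.8 microM, DMSO, no enzyme.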
Numbers without * were called inactive; ? = inconclusive; · = no result shown. Unless noted, the call rests on the fitted dose curve; in most records, active means well fitted inhibition curve with a large enough effect; inconclusive means small, poorly fitted or top-dose-only effect; inactive means flat fitted curve, though single readings scatter.

SMILES | TDP1 cell CPT | DT40 TDP1 no CPT | IL-1B inflam inh | D3 ag | DRD3 antagonist | ClpP mod
CCCCNCc1nc2ccccc2c(=O)[nH]1 | -16% | -28% | -52* | -10 | ? | ·
COc1ccc(S(=O)(=O)N2CCC(C(=O)NC3CC3)CC2)cc1OC | 1% | -9% | 8 | 9 | 5 | 1%
CCN(CC)S(=O)(=O)c1ccc(N2CCOCC2)c(NC(=O)c2cc(-c3ccccn3)nc3ccccc23)c1 | 13µM* | 9.2µM* | -29 | -4 | 31 | 0%
Cc1c(Cl)cccc1N=C1SCCN1C(=O)CN1C(=O)NC2(CCCC2)C1=O | ? | 18µM* | -14 | 3 | 9 | 2%
O=C(O)c1ccc(C2CCCCC2)cn1 | ? | ? | -2 | -9 | -95* | -3%
COCCN(Cc1cc2ccc(C)cc2[nH]c1=O)S(=O)(=O)c1ccccc1 | 11% | -19% | 12 | -3 | -6 | ·
Cc1ccc(-c2nnc(SCC(=O)N3CCOCC3)nc2-c2ccc(C)cc2)cc1 | 21µM* | ? | -7 | 1 | -16 | -1%
O=C(c1cc2ccccc2o1)N(C1CC1)C1(C(=O)Nc2ccccc2)CCCC1 | ? | ? | 3 | -6 | -3 | ·
C[C@@H]1CCCCO[C@@H](CN(C)C(=O)C2CCCCC2)[C@@H](C)CN([C@H](C)CO)C(=O)c2cc(NC(=O)NC3CCCCC3)ccc2O1 | 23µM* | ? | -15 | -4 | -20 | -10%
COc1ccc(OC)c(/C=N/n2c(COc3ccccc3)n[nH]c2=S)c1 | -1% | 12% | 57 | -3 | -7 | 8%
CC(C)c1ccc2occ(CC(=O)N(Cc3ccc(F)cc3)C3CCS(=O)(=O)C3)c2c1 (configuration not stated) | 18µM* | ? | · | -13 | · | -6%
CCNC(=O)C1(C)CCCN(C(=O)c2cc(OC)ccc2Br)C1 (configuration not stated) | 4% | 0% | 0 | 5 | ? | 2%
COCCn1c(C(=O)N2CCCC2)cc2c1C[C@H]1CN(C(=O)c3ccccc3)[C@@](Cc3ccc(F)cc3)(C(=O)OC)[C@@H]21 | -13% | ? | -17 | -11 | 3 | 1%
CC(C)CCN1C(=O)c2cccc3c(N)ccc(c23)C1=O | -14% | ? | -6 | -8 | 14 | ·
Cc1ccc(Nc2c(-c3ccccc3O)nc3cnccn23)cc1 | ? | ? | ? | 16 | 14 | ·
S=c1[nH]nc(C2CCCCC2)n1/N=C/c1ccncc1 | ? | ? | -15 | -8 | -24 | ·
Fc1ccc(-c2ccc3c(c2)C2CC3CCN2)cc1 (configuration not stated) | 18µM* | 23µM* | 0 | 13 | 18 | 0%
CCN(CC)S(=O)(=O)c1ccc2nc(CCl)[nH]c2c1 | 26µM* | ? | -82* | -4 | -13 | 14µM*
Cc1ccccc1NC(=O)Cc1c(O)c2ccccc2[nH]c1=O | -15% | ? | 9 | -6 | -16 | 16µM*
Cc1ccccc1C(=O)Nc1ccccc1OCc1cc(=O)n2ccccc2n1 | ? | ? | · | 10 | · | ?
CCc1sc(C(C2C(=O)CC(C)(C)CC2=O)C2C(=O)CC(C)(C)CC2=O)cc1[N+](=O)[O-] | 4.1µM* | 5.2µM* | -248* | 6 | 9 | ·
Cc1ccc(NC(=O)NC(=O)N(C(C)C)S(=O)(=O)c2ccc(C)cc2)cc1 | -2% | 21% | 16 | 6 | -8 | -2%
O=C(Nc1nc2cc3c(cc2s1)OCCO3)c1ccc([N+](=O)[O-])o1 | 8.2µM* | 10µM* | -86* | 0 | -29 | 1%
CCN(CC)c1ccc(/C=C/c2cc(-c3ccccc3)c3ccccc3n2)cc1 | -51% | 26µM* | 34 | 5 | 5 | -4%
CCOC(=O)N1CCN(C(=O)c2ccc3c(Cl)c4c(nc3c2)CCCC4)CC1 | ? | ? | -51* | -2 | 16 | -5%
SMILES | TDP1 cell CPT | DT40 TDP1 no CPT | IL-1B inflam inh | D3 ag | DRD3 antagonist | ClpP mod
COc1cccc(/C=N/NC(=O)C[n+]2ccccc2)c1O | -3% | -10% | 9 | 1 | -5 | -3%
Cc1nc(N2CCCC2)ncc1C(=O)N1CCN(c2ccc(Cl)cc2)CC1 | ? | ? | · | 3 | · | -3%
Oc1ccc(Br)cc1-c1nc2cnccn2c1NC1CCCC1 | ? | ? | -93* | -6 | ? | -23%
Cc1sc2ccccc2[n+]1CCCCI | ? | 20µM* | · | · | · | -1%
Cc1cc(NC(=O)c2ccc(C#N)cc2)n(-c2ccccn2)n1 | -19% | ? | 0 | 4 | -5 | -2%
C#CCSc1nnc(-c2cccc3ccccc23)o1 | -13% | -9% | -3 | 12 | 13 | 32µM*
Cc1ccc(-n2nnc(-c3nsc(NC(=O)c4cccc(Cl)c4)n3)c2C)cc1C | 5.8µM* | 3.7µM* | · | 5 | · | -8%
O=C(C[C@H]1C[C@H](C(=O)N2CCCCC2)[C@@]2(CCc3ccccc3)c3[nH]c4cc(-c5ccco5)ccc4c3CCN2C1=O)NCCC1=CCCCC1 | ? | 18µM* | -13 | -12 | -22 | 4%
COc1ccc(Br)c(C(=O)Nc2ccc(F)cc2)c1 | -7% | -5% | -18 | -8 | 0 | ·
CCOC(=O)C1=C(N)n2c(s/c(=C\c3cccs3)c2=O)=C(C(=O)OCC)C1c1cccs1 (configuration not stated) | 4.1µM* | 6.5µM* | 43 | -2 | -8 | 1%
Cc1c(Cl)cnc(NC(=O)COC(=O)[C@H](C)NC(=O)c2ccccc2)c1Cl | 4% | -19% | -5 | -3 | -3 | 0%
CCC1=NN(C(=O)CCc2ccccc2)C(O)(C(F)(F)F)C1 (configuration not stated) | 1% | -16% | 0 | -2 | ? | -2%
COc1ccccc1NS(=O)(=O)c1ccc(OC)c([N+](=O)[O-])c1 | 1% | -13% | 0 | -4 | -18 | ·
CC(=O)Oc1c(/C=C(\C#N)C(N)=O)[nH]c2ccccc12 | 16µM* | ? | 13 | -1 | ? | 25µM*
CCOc1ccc2nc(NC(=O)C3=NN(c4ccccc4)C(=O)CC3)sc2c1 | ? | 26µM* | 20 | -4 | 4 | 1%
Fc1ccccc1CN1CCC(Cc2ccccc2)CC1 | ? | -7% | -2 | -16 | -79* | -3%
N[C@@H](Cc1ccccc1)C(=O)N1CCC(C(=O)N[C@@H](CCC(=O)O)C(=O)O)CC1 | 10% | -7% | 1 | 1 | 4 | -3%

Compound activity (PubChem BioAssay)
